Test results reported in PubChem BioAssay.
“And” between values parts separate entries of the source, which are not always exact repeats. Identical values can stand only once. The source made the active and inactive calls.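 Rule for the calls, unless noted: active = mean z-score across replicates of 1.96 or higher in either the MELAS or the Rieske mutant cell line; inactive = the rest.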

Key:
[1] = compounds altering viability of human ES cells (AID 493140; call rule not given here;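 note: cells exposed to compounds for four days before counting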); conditions: human embryonic stem cell survival screen; stronger effect = higher value
[2] = stimulators of insulin release from INS-1E, primary screen, cell-based, 5 mM glucose, NPC library (AID 1117329;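 active = compound raises insulin release from rat beta cells at 5 mM glucose, no numeric limit stated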); conditions: rat INS-1E insulin secretion, at 10 µM, stronger effect = higher value
[3] = growth inhibition of GSK3B-pretreated HCT116 cells – cell-based, CellTiter-Glo, 0.2 to 20 µM (AID 1117336;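 active = compounds lowering colon cancer cell viability after pretreatment blocking the GSK3B kinase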); conditions: HCT116 viability after GSK3B inhibitor, at 20 µM, stronger effect = higher value
[4] = inhibition of endothelial tube formation, primary screen, imaging, VEGF stimulated, CD31 staining, tube area, NPC library (AID 1117340;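 active = compound that reduces growth-factor-driven endothelial tube area in a mixed cell culture, no cutoff stated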); conditions: VEGF-stimulated ADSC/ECFC co-culture, at 10 µM, stronger effect = higher value
[5] = GLP1 release stimulators, primary, NCI-H716, NPC library (AID 1117341;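 active = compound raises GLP1 secretion from the human gut endocrine cells, with no numeric limit stated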); conditions: NCI-H716 cells, at 10 µM, stronger effect = higher value
[6] = HCT116 colon cancer cell growth inhibition, primary screen, CellTiter-Glo luminescence, NPC library (AID 1117342;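 active = compounds that lower survival of HCT116 colon cancer cells in the luminescence readout, no numeric limit stated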); conditions: at 20 µM (top of the series)
[7] = reduced SW480 viability measured with CellTiter-Glo, NPC library, primary (AID 1117343;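 active = compounds that lower viability of the colon cancer cells in the luminescence readout, with no numeric limit stated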); conditions: CellTiter-Glo luminescence; at 20 µM (top of the series) unless noted
[8] = NPC library primary testing for decreased DLD-1 cell viability via CellTiter-Glo (AID 1117346;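 active = compounds that lower survival of DLD-1 colon cancer cells in the luminescence readout, no cutoff given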); conditions: DLD-1 viability, CellTiter-Glo luminescence; at 20 µM (top of the series)
[9] = biological target: 6-phosphogluconate dehydrogenase, decarboxylating (Homo sapiens) (UniProt P52209); experiment: inhibition of human phosphogluconate dehydrogenase – biochemical, recombinant enzyme, NADPH absorbance, primary screen (AID 1159550;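 active = at least 20% inhibition of 6-phosphogluconate dehydrogenase activity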); conditions: recombinant 6PGD, NADPH absorbance 341 nm; at 10 µM; stronger effect = higher value
Chain of 6-phosphogluconate dehydrogenase, decarboxylating (Homo sapiens) (P52209 whole entry, looked up): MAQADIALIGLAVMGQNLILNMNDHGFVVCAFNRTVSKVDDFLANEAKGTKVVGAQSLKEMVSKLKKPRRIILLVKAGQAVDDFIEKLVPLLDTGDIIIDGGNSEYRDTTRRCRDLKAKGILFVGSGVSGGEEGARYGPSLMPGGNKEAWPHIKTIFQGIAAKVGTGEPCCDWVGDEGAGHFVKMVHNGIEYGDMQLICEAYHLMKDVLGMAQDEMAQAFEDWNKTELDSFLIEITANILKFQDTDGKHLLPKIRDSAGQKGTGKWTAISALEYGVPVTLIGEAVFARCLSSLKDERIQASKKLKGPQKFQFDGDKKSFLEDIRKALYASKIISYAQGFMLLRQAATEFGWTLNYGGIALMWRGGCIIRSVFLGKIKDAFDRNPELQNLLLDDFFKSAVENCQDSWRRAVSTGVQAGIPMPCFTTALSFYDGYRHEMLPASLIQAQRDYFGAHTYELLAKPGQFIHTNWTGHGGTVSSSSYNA

[10] = modulation of C. elegans fzo-1 (AID 1259413; call rule not given here;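 note: fzo-1 mutant C. elegans worms in liquid wells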); conditions: C. elegans fzo-1 modulator screen, mean read-out; stronger effect = higher value
[11] = EMT-state selective cytotoxicity in co-culture – imaging, PC-3E GFP, TEM4-18 mCherry, primary screen (AID 1345086;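 active = compounds killing one labelled cell type while sparing the other, by normalised counts and ratio limits, not self-fluorescent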;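 for all read-outs here: cells exposed to compound for 72 h before imaging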;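 for red/green cell ratio (normalised): normalised mesenchymal count divided by normalised epithelial count so high means epithelial killing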); conditions: PC-3E GFP / TEM4-18 mCherry co-culture, imaging cell counts, at 1 µM; for red/green cell ratio (normalised): actives lie on both sides, counts scaled to control wells, 1 = unselective
[12] = blockers of cellular phospholipid synthesis – cell-based, LOPAC library, screen 4, primary screen (AID 1347384; call rule not given here); conditions: animal cells, phospholipid biosynthesis inhibition screen; at 10 µM
[13] = MELAS cybrid and Rieske KO viability enhancers – cell-based, MELAS cybrids, Rieske KO mouse fibroblasts, CellTiter-Glo, primary screen (AID 1508586); conditions: low glucose;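 note: z relative to plate mean and SD of compound and empty wells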
[14] = biological target: NAD(+) hydrolase SARM1 (Homo sapiens) (UniProt Q6SZW1); experiment: blocking NAD cleavage by SARM1 SAM-TIR – cell lysate, NAD-Glo luminescence (AID 1508614;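 active = compound whose remaining NAD level is above about 45 nM, limit read from the data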;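 note: higher remaining NAD means stronger inhibition of SARM1 NADase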); conditions: SAM-TIR HEK293T lysate NADase, at 1 µM, stronger effect = higher value
Chain of NAD(+) hydrolase SARM1 (Homo sapiens) (Q6SZW1 whole entry, looked up, the tested form may be a part): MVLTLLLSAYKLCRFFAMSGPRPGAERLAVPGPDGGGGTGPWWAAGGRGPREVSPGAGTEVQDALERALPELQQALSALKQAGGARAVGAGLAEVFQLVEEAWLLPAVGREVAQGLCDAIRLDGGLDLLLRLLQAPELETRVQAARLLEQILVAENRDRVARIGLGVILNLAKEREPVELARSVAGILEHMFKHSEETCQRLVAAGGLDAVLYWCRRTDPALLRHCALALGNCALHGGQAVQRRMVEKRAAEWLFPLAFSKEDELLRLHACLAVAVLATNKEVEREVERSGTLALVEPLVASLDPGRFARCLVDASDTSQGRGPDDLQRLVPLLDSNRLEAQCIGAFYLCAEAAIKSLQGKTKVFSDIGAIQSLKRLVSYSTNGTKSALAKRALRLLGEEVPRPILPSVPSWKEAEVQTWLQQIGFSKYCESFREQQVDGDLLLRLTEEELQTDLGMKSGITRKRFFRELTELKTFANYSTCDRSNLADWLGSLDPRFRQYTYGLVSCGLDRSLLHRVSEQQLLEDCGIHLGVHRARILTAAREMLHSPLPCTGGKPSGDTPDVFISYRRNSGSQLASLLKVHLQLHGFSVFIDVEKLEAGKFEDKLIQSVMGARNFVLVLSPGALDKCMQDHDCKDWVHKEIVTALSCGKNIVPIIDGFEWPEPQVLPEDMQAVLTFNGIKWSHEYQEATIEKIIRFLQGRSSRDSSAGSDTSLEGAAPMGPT

[15] = biological target: Mitogen-activated protein kinase 7 (Homo sapiens) (UniProt Q13164); experiment: Gal4-ERK5 driven luciferase induction – cell-based, HTS, primary screen (AID 1508626;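 active = luciferase signal above three times the same-plate solvent-only control wells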;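 note: luciferase driven by Gal4-ERK5 fusion binding five Gal4 sites before minimal TATA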); conditions: HeLa Gal4-ERK5 transactivation, 18 h, at 5 µM, stronger effect = higher value
Chain of Mitogen-activated protein kinase 7 (Homo sapiens) (Q13164 whole entry, looked up, the tested form may be a part): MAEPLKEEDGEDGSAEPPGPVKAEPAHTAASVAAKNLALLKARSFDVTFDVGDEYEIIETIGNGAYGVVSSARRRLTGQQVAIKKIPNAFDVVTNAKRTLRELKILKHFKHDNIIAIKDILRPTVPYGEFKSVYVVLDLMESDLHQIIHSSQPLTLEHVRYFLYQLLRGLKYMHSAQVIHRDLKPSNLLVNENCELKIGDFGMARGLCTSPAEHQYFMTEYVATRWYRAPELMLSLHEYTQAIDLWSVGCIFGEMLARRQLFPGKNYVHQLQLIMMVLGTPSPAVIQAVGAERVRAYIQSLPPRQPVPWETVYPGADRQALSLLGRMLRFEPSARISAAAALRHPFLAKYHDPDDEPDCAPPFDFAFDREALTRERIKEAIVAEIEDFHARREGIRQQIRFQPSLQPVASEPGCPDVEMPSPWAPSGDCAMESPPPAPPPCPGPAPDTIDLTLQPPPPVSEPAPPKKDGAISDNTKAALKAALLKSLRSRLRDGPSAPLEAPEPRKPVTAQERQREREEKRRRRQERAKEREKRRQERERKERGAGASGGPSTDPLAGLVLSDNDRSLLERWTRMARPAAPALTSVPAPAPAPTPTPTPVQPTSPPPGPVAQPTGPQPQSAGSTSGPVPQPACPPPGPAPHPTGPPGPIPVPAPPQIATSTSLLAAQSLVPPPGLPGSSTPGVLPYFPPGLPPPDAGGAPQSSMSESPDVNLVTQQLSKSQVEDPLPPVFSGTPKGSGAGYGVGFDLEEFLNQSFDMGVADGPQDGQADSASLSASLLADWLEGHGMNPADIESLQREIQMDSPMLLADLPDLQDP

[16] = galactose survival enhancers in mitochondrial complex I cybrids – cell-based, galactose medium, ATP luminescence, primary screen (AID 1645843;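 active = z-score of at least 1.8 in each of two replicates, scored against plate mean and spread of sample wells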;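 note: positive z means more ATP and so rescue of galactose-driven cybrid death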); conditions: complex I mutant cybrid cells, 72 h, stronger effect = higher value
[17] = P. berghei load reduction in hepatocytes – cell-based, HepG2, luciferase luminescence, HepG2 viability, primary screen (AID 624349; in the data active = parasite load remaining mostly below about 12%, no sharp cut-off; inactive = mostly above about 10%;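 note: 100% = mean of DMSO negative control wells on the same plate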); conditions: P. berghei liver stage in HepG2, luciferase luminescence, concentration not given here; parasite load remaining: stronger effect = lower value; viability: measured here: HepG2 viability without parasites
[18] = Wnt pathway potentiators raising nuclear beta-catenin – imaging, WNT3A-conditioned medium, mouse C2C12, NPC library, primary screen (AID 1117326; in the data active = nuclear beta-catenin stimulation mostly above about 4.2%, no sharp cut-off; inactive = mostly below about 10%); conditions: stronger effect = higher value
[19] = viability loss with induced miR-34 in A549 – imaging, A549 dox-inducible miR-34, nuclei and caspase counts, primary screen (AID 1347080;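 active = compounds whose cell count with miR-34 switched on is under 0.7 times the count with it off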); conditions: A549 miR-34 inducible, Hoechst nuclei count, 48 h
[20] = measured here: epithelial PC-3E GFP cell survival
[21] = measured here: mesenchymal TEM4-18 mCherry cell survival
[22] = MELAS cybrid survival, CellTiter-Glo 48 h, stronger effect = higher value
[23] = Rieske KO mouse fibroblast survival, CellTiter-Glo 72 h
[24] = stronger effect = lower value, cell number ratio, induced over uninduced
[25] = measured here: relative caspase fold change +Dox/-Dox
[26] = measured here: total cells with miR-34 induction, stronger effect = lower value
[27] = measured here: total cells without miR-34 induction

Q: Which results are given for `COc1ccc2cc([C@H](C)C(=O)O)ccc2c1`?
A: survival [1]: 2.08 (inactive); insulin secretion stimulation [2]: -0.7% (inactive); viability decrease [3]: -21% (inactive); tube area decrease [4]: 16.3% (inactive); GLP1 secretion stimulation [5]: -1.7% (inactive); inhibition of viability [6]: -1.1% (inactive); viability decrease (inhibition) [7]: 30.2% (inactive); viability decrease (inhibition) [8]: -14.8% (inactive); inhibition [9]: -2.26% (inactive); mean signal [10]: 264 (inactive); red/green cell ratio (normalised) [11]: 1.07 (inactive); normalised cell number [11, 20]: 1.19; normalised cell number [11, 21]: 1.27; outcome [12]: inactive; z-score [13, 22]: 0.168 (inactive); z-score [13, 23]: -0.681; remaining NAD [14]: 10 nM (inactive); luciferase signal [15]: 36 AU (inactive); z-score [16]: 0.36 (inactive) and 0.18 (inactive) and 0.675 (inactive)

Q: Which results are given for `O=C(CCCN1CCC(O)(c2ccc(Cl)cc2)CC1)c1ccc(F)cc1`?
A: survival [1]: 6.08 (inactive); insulin secretion stimulation [2]: 10.8% (inactive); viability decrease [3]: 75.7% (active); tube area decrease [4]: -3.9% (inactive); GLP1 secretion stimulation [5]: 7.5% (inactive); inhibition of viability [6]: 63.5% (active); viability decrease (inhibition) [7]: 66.8% (active); viability decrease (inhibition) [8]: 35.5% (inactive); inhibition [9]: -6.6% (inactive); mean signal [10]: 271 (inactive); red/green cell ratio (normalised) [11]: 0.92 (inactive); normalised cell number [11, 20]: 0.87; normalised cell number [11, 21]: 0.8; outcome [12]: inactive; z-score [13, 22]: -0.322 (inactive) and 0.952 (inactive) and 0.0534 (inactive); z-score [13, 23]: -0.84 and 0.343 and 0.587; remaining NAD [14]: 10 nM (inactive); luciferase signal [15]: 40 AU (inactive)

Q: What does the source list for `COc1ccc2c(c1)C(=O)N(CCc1ccc(S(=O)(=O)NC(=O)NC3CCCCC3)cc1)C(=O)C2(C)C`?
A: survival [1]: 22.9 (inactive); parasite load remaining [17]: 128% (inactive); viability [17]: 79.4%; nuclear beta-catenin stimulation ([18]; at 10 µM): 0.7% (inactive); nuclear beta-catenin stimulation ([18]; stimulation, at 2 µM): 10.6%; viability decrease [3]: 87.4% (active); inhibition of viability [6]: 68% (active); viability decrease (inhibition) [7]: 87.1% (active); viability decrease (inhibition) [8]: 94% (active); fold change [19, 24]: 0.971 (inactive) and 0.893 (inactive); fold change [19, 25]: 0.765 and 0.69; cell count [19, 26]: 9100 and 8180; cell count [19, 27]: 9360 and 9160; z-score [13, 22]: -0.157 (inactive) and 0.277 (inactive); z-score [13, 23]: -0.221 and -0.0621

Q: What does the source list for `COC(=O)C1=C(C)NC(C)=C(C(=O)OCCN(C)Cc2ccccc2)C1c1cccc([N+](=O)[O-])c1` (configuration not stated)?
A: survival [1]: 2.33 (inactive); insulin secretion stimulation [2]: 2.9% (inactive); viability decrease [3]: 91.4% (active); tube area decrease [4]: 14.2% (inactive); GLP1 secretion stimulation [5]: -2.4% (inactive); inhibition of viability [6]: 104% (active); viability decrease (inhibition) [7]: 126% (active); viability decrease (inhibition) [8]: 84.9% (active); inhibition [9]: -13.8% (inactive); mean signal [10]: 246 (inactive); red/green cell ratio (normalised) [11]: 0.81 (inactive); normalised cell number [11, 20]: 1.09; normalised cell number [11, 21]: 0.89; outcome [12]: inactive; z-score [13, 22]: -0.48 (inactive) and -0.0308 (inactive) and 0.219 (inactive); z-score [13, 23]: -0.154 and -0.712 and 0.12; remaining NAD [14]: 10 nM (inactive); luciferase signal [15]: 48 AU (inactive); z-score [16]: -1.29 (inactive) and -1.5 (inactive) and 0.665 (inactive)

Q: What does the source list for `CC(C)(C)CC(C)(C)c1ccc(OCCOCC[N+](C)(C)Cc2ccccc2)cc1`?
A: survival [1]: 0.167 (inactive); insulin secretion stimulation [2]: 4.2% (inactive); viability decrease [3]: 102% (active); tube area decrease [4]: 110% (active); GLP1 secretion stimulation [5]: 89.6% (active); inhibition of viability [6]: 103% (active); viability decrease (inhibition) [7]: 145% (active); viability decrease (inhibition) [8]: 106% (active); inhibition [9]: -3.07% (inactive); fold change [19, 24]: 0.798 (inactive) and 0.823 (inactive) and 0.768 (inactive); fold change [19, 25]: 1.51 and 1.83 and 3.74; cell count [19, 26]: 2760 and 5310 and 8060; cell count [19, 27]: 3460 and 6450 and 10500; z-score [13, 22]: -0.38 (inactive) and -2.14 (inactive); z-score [13, 23]: -0.151 and 1.32; remaining NAD [14]: 13 nM (inactive); luciferase signal [15]: 44 AU (inactive)

Q: With `NCCCC(O)(P(=O)(O)O)P(=O)(O)O` as the compound, how does the parasite load remaining [17] read?
A: 53.9% (inactive) and 32.7% (inactive)

Q: And the viability [17]?
A: 103% and 67.5%

Q: And the insulin secretion stimulation [2]?
A: 2.3% (inactive)

Q: What about the viability decrease [3] of the same compound?
A: 6.9% (inactive)

Q: And the tube area decrease [4]?
A: -27.4% (inactive)

Q: What about the GLP1 secretion stimulation [5] of the same compound?
A: 1.2% (inactive)

Q: What about the inhibition of viability [6] of the same compound?
A: 1.17% (inactive)

Q: And the viability decrease (inhibition) [7]?
A: -1.7% (inactive)

Q: And the viability decrease (inhibition) [8]?
A: -3.8% (inactive)

Q: And the red/green cell ratio (normalised) [11]?
A: 1.07 (inactive)

Q: And the normalised cell number [11, 20]?
A: 1

Q: And the normalised cell number [11, 21]?
A: 1.08

Q: And the fold change [19, 24]?
A: 1.41 (inactive) and 0.87 (inactive) and 0.867 (inactive)

Q: What about the fold change [19, 25] of the same compound?
A: 0.419 and 4.85 and 1.52

Q: And the cell count [19, 26]?
A: 8960 and 12100 and 9780

Q: And the cell count [19, 27]?
A: 6340 and 13900 and 11300

Q: And the z-score [13, 22]?
A: 0.332 (inactive) and -1.05 (inactive) and 0.581 (inactive)

Q: What about the z-score [13, 23] of the same compound?
A: 0.0856 and -0.0862 and 0.207

Q: What about the remaining NAD [14] of the same compound?
A: 10 nM (inactive)

Q: What about the luciferase signal [15] of the same compound?
A: 144 AU (inactive)

Q: What about the z-score [16] of the same compound?
A: -2.05 (inactive) and 0.675 (inactive)

Q: For `Oc1ccc2c(c1)OC(c1ccc(O)c(O)c1)C(O)C2` (configuration not stated), which inhibition [9] is on record?
A: 6.96% (inactive)

Q: With `COc1cc(O)c(C(=O)/C=C/c2ccccc2)c(OC)c1` as the compound, how does the inhibition [9] read?
A: -2.81% (inactive)

Q: Which survival [1] does the source give for `O=C(NCC1CCCCN1)c1cc(OCC(F)(F)F)ccc1OCC(F)(F)F` (configuration not stated) here?
A: 2.25 (inactive)

Q: And the parasite load remaining [17]?
A: -2.69% (inactive) and 85.7% (inactive) and 46.8% (inactive)

Q: And the viability [17]?
A: 26.8% and 98.2% and 100%

Q: What about the insulin secretion stimulation [2] of the same compound?
A: 3.7% (inactive)

Q: What about the viability decrease [3] of the same compound?
A: -3.9% (inactive)

Q: And the tube area decrease [4]?
A: -3.2% (inactive)

Q: And the GLP1 secretion stimulation [5]?
A: 1.7% (inactive)

Q: What about the inhibition of viability [6] of the same compound?
A: 21.7% (inactive)

Q: What about the viability decrease (inhibition) [7] of the same compound?
A: 1.6% (inactive)

Q: What about the viability decrease (inhibition) [8] of the same compound?
A: -7.6% (inactive)

Q: What about the mean signal [10] of the same compound?
A: 257 (inactive)

Q: And the z-score [13, 22]?
A: -0.524 (inactive) and 0.18 (inactive)

Q: What about the z-score [13, 23] of the same compound?
A: 0.614 and 0.91

Q: And the luciferase signal [15]?
A: 68 AU (inactive)

Q: And the z-score [16]?
A: -1.51 (inactive) and -0.39 (inactive) and 0.37 (inactive)

Q: Which insulin secretion stimulation [2] does the source give for `O=C(O)CCn1c2c(c3ccccc31)C[C@H](NS(=O)(=O)c1ccc(F)cc1)CC2` here?
A: 0.95% (inactive)

Q: And the viability decrease [3]?
A: 8.7% (inactive)

Q: What about the tube area decrease [4] of the same compound?
A: -6.1% (inactive)

Q: And the GLP1 secretion stimulation [5]?
A: -0.3% (inactive)

Q: And the inhibition of viability [6]?
A: 5.1% (inactive)

Q: And the viability decrease (inhibition) [7]?
A: -25.4% (inactive)

Q: What about the viability decrease (inhibition) [8] of the same compound?
A: -0.3% (inactive)

Q: And the fold change [19, 24]?
A: 0.961 (inactive)

Q: And the fold change [19, 25]?
A: 0.911

Q: And the cell count [19, 26]?
A: 5630

Q: What about the cell count [19, 27] of the same compound?
A: 5850
